From PubChem BioAssay (NCI)
The panel holds about 83,000 compounds, 20% with a hit somewhere; the sample as a whole holds those more often.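 Single-concentration screen, 48 h exposure, 96-well plates. Endpoint: percent growth. Below 10 = active.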 Values without a mark were called inactive. Active and inactive are the calls of the source.

What was measured:
Experiment in all cases: NCI-60 one-dose screen, 48 h (100 = growth as untreated, 0 = no growth, -100 = all killed)
Conditions in all cases: 10 µM unless noted
NCI-H23 lung = system: NCI-H23 lung
NCI-H226 lung = system: NCI-H226 lung
NCI-H322M lung = system: NCI-H322M lung
HOP-62 NSCLC = system: HOP-62 NSCLC
NCI-H460 lung = system: NCI-H460 lung
HOP-92 NSCLC = system: HOP-92 NSCLC
NCI-H522 lung = system: NCI-H522 lung
A549/ATCC NSCLC = system: A549/ATCC NSCLC
786-0 renal = system: 786-0 renal
COLO 205 colon = system: COLO 205 colon

| SMILES | growth (NCI-H23 lung) | growth (NCI-H226 lung) | growth (NCI-H322M lung) | growth (HOP-62 NSCLC) | growth (NCI-H460 lung) | growth (HOP-92 NSCLC) | growth (NCI-H522 lung) | growth (A549/ATCC NSCLC) | growth (786-0 renal) | growth (COLO 205 colon) |
| --- | --- | --- | --- | --- | --- | --- | --- | --- | --- | --- |
| Cc1ccc(S(=O)(=O)NCCCNc2nccc(-c3c(-c4cccc(F)c4)nc4occn34)n2)cc1 | 102% | 67.6% | 77.9% | 88.5% | 75.7% | 82.5% | 71.6% | 53.2% | 73.3% | 66% |
| CCOC(=O)/C(C#N)=C(\C)CCc1ccccc1 | 91.8% | 102% | 102% | 84.8% | 105% | 81.5% | – | 90.3% | 90.1% | 132% |
| CC(C)=CC/C=C(/C)[C@H]1CC[C@]2(C)[C@@H]1CC[C@@H]1[C@@]3(C)CCC(=O)NC(C)(C)[C@@H]3CC[C@]12C | 13.6% [100 µM] | -1.12% [100 µM] (active) | 36.1% [100 µM] | 14.3% [100 µM] | -16.7% [100 µM] (active) | -6.9% [100 µM] (active) | – | 15.3% [100 µM] | -33% [100 µM] (active) | -0.368% [100 µM] (active) |
| CCCCCCCCCCCCCC[n+]1cccc(C(N)=O)c1 | 13.9% | 13.8% | 16.8% | 17.1% | 14.8% | -26.8% (active) | -35.3% (active) | 69.5% | -40% (active) | -66.8% (active) |
| CCCCCCCCCCCCCCNC(=O)Nc1ccc(Cl)c(Cl)c1 | -0.614% (active) | 18.5% | 108% | 56.6% | 86.6% | 9.28% (active) | – | 77.8% | 12.3% | 31.7% |
| CCCCCCNC(=O)Nc1ncnc2c1ncn2-c1ccccc1 | 98% | – | 94.9% | 77.6% | 102% | 89.3% | 82.5% | 88% | 85.5% | 88.8% |
| C=C(C)[C@@H]1CC[C@]2(C(=O)OC)CC[C@]3(C)[C@H](CC[C@@H]4[C@@](C)(CCc5nn[nH]n5)[C@H](C(=C)C)CC[C@]43C)[C@@H]12 | -13.8% [100 µM] (active) | – | 9.71% [100 µM] (active) | -72.7% [100 µM] (active) | -59.3% [100 µM] (active) | -39.8% [100 µM] (active) | -25.3% [100 µM] (active) | 2.03% [100 µM] (active) | -8.74% [100 µM] (active) | -62.9% [100 µM] (active) |
| CCN(CC)CC(C)Nc1ccc(C)c2sc3ccccc3c(=O)c12 (stereo unspecified) | 65.9% | – | 91.8% | 76.3% | 19.5% | 38.2% | 64.8% | 32.7% | 53.1% | 37.9% |
| C[C@]12CCc3nc(Nc4ccccc4)sc3C1=CC[C@@H]1[C@@H]2CC[C@]2(C)/C(=N/NC(N)=S)CC[C@@H]12 | 59.7% | – | 81.9% | 68.2% | 70.3% | 85.4% | – | 43.1% | -49.8% (active) | 58.1% |
| O=C(Nc1ccc(Nc2ccncc2)cc1)c1ccc([N+](=O)[O-])cc1 | 81% | – | 90.4% | 61.7% | 77.5% | 51.1% | 52.6% | 72.4% | 56.7% | -50.3% (active) |
| CCc1cccc(Cl)c1 | 111% | – | 108% | 103% | 110% | 93.2% | 92.9% | 98.8% | 105% | 117% |
| Cc1cc(C)nc(SCC(=O)Nc2cccc(N=Cc3ccccc3O)c2)n1 | 98% | – | 101% | 102% | 101% | 77.4% | – | 101% | 103% | 105% |
| C=C(C)[C@@H]1CC[C@]2(COC(=O)c3ccccc3C(=O)O)CC[C@]3(C)[C@H](CC[C@@H]4[C@@]5(C)CC[C@H](OC(=O)c6ccccc6C(=O)O)C(C)(C)[C@@H]5CC[C@]43C)[C@@H]12 | – | 25.9% [100 µM] | 30.7% [100 µM] | 3.17% [100 µM] (active) | 19.7% [100 µM] | -22.3% [100 µM] (active) | 46.8% [100 µM] | 51.3% [100 µM] | 1.64% [100 µM] (active) | 99.3% [100 µM] |
| CN(C)c1ccc(-c2ccc(-c3ccc(C(=N)N)cc3)s2)cc1 | -46.4% (active) | – | 40.2% | -33.2% (active) | -71.1% (active) | 24.5% | -50.3% (active) | -72.7% (active) | -63.9% (active) | -66.6% (active) |
| Cc1cccc(C[C@H](NC(=O)Nc2ccc(Cl)cc2F)C(=O)N[C@@H]2C(=O)N3C[C@H](O)C[C@H]3C(=O)N3CCN(C)C[C@H]3C(=O)N[C@@H](C)C(=O)N3C[C@H](C)C[C@H]3C(=O)O[C@H]2C)c1 | 35.3% | – | 65.7% | 34.3% | 27.7% | 33.2% | 33.2% | 35.6% | 66.6% | 11.2% |
| CC(C)[C@H]1CCC2=C3CC[C@]45OC(=O)[C@@]6(CCC(C)(C)C[C@H]64)CC[C@@]5(C)[C@]3(C)CC[C@@]21C | 54.4% [100 µM] | – | 94.5% [100 µM] | 76.3% [100 µM] | 71.8% [100 µM] | 19.9% [100 µM] | – | 67.1% [100 µM] | 69.3% [100 µM] | 97% [100 µM] |
| CC(C)=CCC[C@](C)(O)[C@H]1CC[C@]2(C)[C@@H]1CC[C@@H]1[C@@]3(C)CC/C(=N/O)C(C)(C)[C@@H]3CC[C@]12C | -56.9% [100 µM] (active) | – | -1.07% [100 µM] (active) | -50.9% [100 µM] (active) | -7.45% [100 µM] (active) | -62% [100 µM] (active) | -28.9% [100 µM] (active) | -70.4% [100 µM] (active) | -21.1% [100 µM] (active) | -43.5% [100 µM] (active) |
| C=C(C)[C@@H]1CC[C@]2(COCCC#N)CC[C@]3(C)[C@H](CC[C@@H]4[C@@](C)(CCCNCCC#N)[C@H](C(=C)C)CC[C@]43C)[C@@H]12 | 29% [100 µM] | – | 72.2% [100 µM] | 77.8% [100 µM] | 9.8% [100 µM] (active) | -14.6% [100 µM] (active) | -6.77% [100 µM] (active) | 50.4% [100 µM] | 16.1% [100 µM] | 11.3% [100 µM] |
| O=C(Nc1cccc2cccnc12)c1cc(C(=O)c2ccc(Cl)cc2)n2ccc(-c3ccncc3)cc12 | 102% | – | 95.7% | 88.3% | 98% | 83.9% | 88.8% | 99.1% | 103% | 111% |
| O=C(CCCSc1nc(-c2ccccc2)cc(-c2ccccc2)n1)NO | -2.58% (active) | – | 12.6% | -8.18% (active) | 6.46% (active) | -3.2% (active) | -9.12% (active) | -1.91% (active) | 7.15% (active) | -14% (active) |
| COc1ccc2c(c1)C(C)Cc1c(Cl)ncnc1N2C (stereo unspecified) | 7.68% (active) | – | 36.1% | 11.8% | 16.6% | 6.91% (active) | -49.9% (active) | 15% | 7.84% (active) | -66% (active) |
| COCCCNc1nc(NC(=O)c2cc(Br)cc(C(F)(F)F)c2)cc(-c2cccnc2)n1 | 103% | 91.8% | 99.9% | 91.8% | 85.7% | 57.9% | – | 82% | 85.8% | 96.4% |
| N#CCCc1c[nH]c2ccccc12 | 105% | – | 94.1% | 82% | 97.7% | 75.5% | 94.6% | 89% | 104% | 99.5% |
| CC(C)[C@H]1COC(=O)N1[C@@H]1C(=O)N([C@@H](CCC(=O)N2CCN(C3CCCC3)CC2)C(=O)N[C@@H]2CCCc3ccccc32)[C@@H]1/C=C/c1cccc(Cl)c1 | 72.1% | – | 57.9% | 79% | 46.2% | 31.4% | 75.5% | 35.9% | 54.9% | 57.7% |
| Nc1cc(C(=O)O)[nH]c(=S)n1 | 95.2% | – | 98.1% | 106% | 105% | 67.7% | 96.7% | 98.5% | 100% | 112% |
| CSc1cccc([N+](=O)[O-])c1 | 109% | – | 102% | 105% | 114% | 106% | 84% | 101% | 101% | 107% |
| CCCc1cc2cc(-n3nc(C)c4c3CC(C)(C)CC4=O)cc(NC3CCSCC3)c2c(=O)[nH]1 | 36.8% | – | 63.4% | 45.9% | 66.5% | 93.2% | 47.7% | 49.1% | 66.8% | – |
